This is an account of results in paper PMC7862700, “An all-to-all approach to the identification of sequence-specific readers for epigenetic DNA modifications on cytosine”.

Common to all, as to test: DAPPL (digital affinity profiling via proximity ligation, sequencing); 10 mM Tris-HCl pH 7.5, 50 mM NaCl, 1 mM DTT, 4% glycerol, room temperature, 30 min; GST-TFs on glutathione beads, 16-mer random dsDNA library, 0.1% formaldehyde crosslink after washing; high values mean tight binding
For assay [1], the target named is T1, FEV (Homo sapiens, UniProt Q99581 1-238).
T1 sequence: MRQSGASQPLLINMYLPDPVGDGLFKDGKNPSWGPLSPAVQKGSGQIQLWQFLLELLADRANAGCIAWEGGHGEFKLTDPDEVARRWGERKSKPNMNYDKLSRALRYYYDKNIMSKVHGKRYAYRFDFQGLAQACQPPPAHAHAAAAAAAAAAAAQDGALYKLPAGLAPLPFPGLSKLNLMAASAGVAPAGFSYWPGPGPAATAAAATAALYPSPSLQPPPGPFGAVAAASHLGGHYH
The conditions noted are these: protein: recombinant; tags: N-terminal GST; dsDNA, one strand shown. Summed up: (§1)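 Binding signal is each hexamer's read frequency for a factor divided by its frequency in the tag-only sample. The factors were GST-fused human transcription factors from yeast, captured on glutathione beads, DNA-barcoded and pooled with that sample. Pools were incubated with 200 nmole of a random double-stranded 16-mer DNA library in Tris/NaCl/DTT/glycerol buffer at room temperature for 30 min, then washed, crosslinked with 0.1% formaldehyde, proximity-ligated with BsaI/T4 ligase (1 h, 37 °C), PCR-amplified and sequenced on an Illumina NextSeq500.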

The target in assay [2] is ETV5 (Homo sapiens, UniProt P41161 1-510). The conditions noted are these: protein: recombinant; tags: N-terminal GST; dsDNA, one strand shown. In outline: as §1
Chain of ETV5 (P41161 whole entry): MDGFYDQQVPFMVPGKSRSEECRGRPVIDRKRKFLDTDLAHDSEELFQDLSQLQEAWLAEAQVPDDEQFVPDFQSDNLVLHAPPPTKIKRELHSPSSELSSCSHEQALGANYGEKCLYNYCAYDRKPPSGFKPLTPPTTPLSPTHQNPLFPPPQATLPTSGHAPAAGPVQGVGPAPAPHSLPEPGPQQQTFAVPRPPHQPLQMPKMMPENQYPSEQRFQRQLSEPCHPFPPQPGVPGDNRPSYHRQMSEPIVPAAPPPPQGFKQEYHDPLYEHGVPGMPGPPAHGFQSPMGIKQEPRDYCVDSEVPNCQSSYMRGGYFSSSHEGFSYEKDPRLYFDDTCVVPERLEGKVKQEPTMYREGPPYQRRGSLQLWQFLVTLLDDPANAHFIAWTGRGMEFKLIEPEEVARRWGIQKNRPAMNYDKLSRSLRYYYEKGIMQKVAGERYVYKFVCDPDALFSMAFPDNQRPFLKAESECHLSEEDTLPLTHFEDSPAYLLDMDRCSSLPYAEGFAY
The target of assay [3] is HSF1 (Homo sapiens, UniProt Q00613 1-529). The conditions noted are these: protein: recombinant; tags: N-terminal GST; chain copies: 3; dsDNA, one strand shown. Summed up: as §1
Chain of HSF1 (Q00613 whole entry): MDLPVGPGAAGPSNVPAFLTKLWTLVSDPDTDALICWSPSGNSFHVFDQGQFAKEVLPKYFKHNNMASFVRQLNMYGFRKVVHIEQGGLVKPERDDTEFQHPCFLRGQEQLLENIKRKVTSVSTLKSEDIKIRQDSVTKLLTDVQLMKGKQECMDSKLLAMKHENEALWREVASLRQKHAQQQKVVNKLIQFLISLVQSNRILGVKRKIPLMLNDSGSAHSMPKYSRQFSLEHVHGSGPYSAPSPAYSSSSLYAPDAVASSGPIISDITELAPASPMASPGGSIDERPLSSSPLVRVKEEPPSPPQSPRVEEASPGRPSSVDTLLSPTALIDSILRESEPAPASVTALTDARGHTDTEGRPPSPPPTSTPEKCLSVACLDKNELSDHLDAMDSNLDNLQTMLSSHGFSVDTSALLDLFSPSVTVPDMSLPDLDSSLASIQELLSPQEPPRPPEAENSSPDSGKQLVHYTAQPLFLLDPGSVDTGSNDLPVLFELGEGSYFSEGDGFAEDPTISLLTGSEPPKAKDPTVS
The target in assay [4] is T2, SPIC (Homo sapiens, UniProt Q8N5J4 1-248).
T2 sequence: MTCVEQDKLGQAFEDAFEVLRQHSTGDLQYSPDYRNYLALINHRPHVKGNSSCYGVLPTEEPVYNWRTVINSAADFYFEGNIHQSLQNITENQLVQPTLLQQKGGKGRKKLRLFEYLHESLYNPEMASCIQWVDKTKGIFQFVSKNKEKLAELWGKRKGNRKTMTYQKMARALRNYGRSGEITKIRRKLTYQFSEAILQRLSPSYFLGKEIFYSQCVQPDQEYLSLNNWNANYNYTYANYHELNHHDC
The conditions noted are these: protein: recombinant; tags: N-terminal GST; dsDNA, one strand shown. In outline:
as §1

Assay [5] concerns the target ELF4 (Homo sapiens, UniProt Q99607 1-663). The conditions noted are these: protein: recombinant; tags: N-terminal GST; dsDNA, one strand shown. In outline: as §1
The target of assay [6] is T3, ELK4 (Homo sapiens, UniProt P28324-2 1-405).
T3 sequence: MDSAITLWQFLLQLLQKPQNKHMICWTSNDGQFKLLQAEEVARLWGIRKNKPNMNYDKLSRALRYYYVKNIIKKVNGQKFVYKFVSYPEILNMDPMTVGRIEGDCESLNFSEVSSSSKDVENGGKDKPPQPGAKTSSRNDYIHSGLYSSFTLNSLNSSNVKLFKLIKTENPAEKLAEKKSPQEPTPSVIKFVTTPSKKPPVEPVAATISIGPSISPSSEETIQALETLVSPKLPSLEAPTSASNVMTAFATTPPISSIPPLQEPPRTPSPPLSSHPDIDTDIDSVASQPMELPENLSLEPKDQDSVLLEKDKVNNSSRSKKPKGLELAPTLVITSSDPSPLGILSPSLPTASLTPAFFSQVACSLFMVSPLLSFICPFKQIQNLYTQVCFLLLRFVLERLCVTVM
The conditions noted are these: protein: recombinant; tags: N-terminal GST; dsDNA, one strand shown. In outline:
as §1

The target in assay [7] is T4, ETV2 (Homo sapiens, UniProt O00321 1-342).
T4 sequence: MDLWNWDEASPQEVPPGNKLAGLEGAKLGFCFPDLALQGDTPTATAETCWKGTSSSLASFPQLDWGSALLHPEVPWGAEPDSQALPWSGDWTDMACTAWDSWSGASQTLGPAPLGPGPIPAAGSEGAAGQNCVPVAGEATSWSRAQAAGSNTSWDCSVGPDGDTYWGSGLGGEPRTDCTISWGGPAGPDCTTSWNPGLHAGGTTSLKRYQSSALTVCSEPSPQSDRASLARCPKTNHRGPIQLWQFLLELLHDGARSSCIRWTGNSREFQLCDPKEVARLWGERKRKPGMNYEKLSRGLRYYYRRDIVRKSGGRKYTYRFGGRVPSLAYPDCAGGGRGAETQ
The conditions noted are these: protein: recombinant; tags: N-terminal GST; dsDNA, one strand shown. Summed up:
as §1

Assay [8] deals with T5, ELF3 (Homo sapiens, UniProt P78545 1-371).
T5 sequence: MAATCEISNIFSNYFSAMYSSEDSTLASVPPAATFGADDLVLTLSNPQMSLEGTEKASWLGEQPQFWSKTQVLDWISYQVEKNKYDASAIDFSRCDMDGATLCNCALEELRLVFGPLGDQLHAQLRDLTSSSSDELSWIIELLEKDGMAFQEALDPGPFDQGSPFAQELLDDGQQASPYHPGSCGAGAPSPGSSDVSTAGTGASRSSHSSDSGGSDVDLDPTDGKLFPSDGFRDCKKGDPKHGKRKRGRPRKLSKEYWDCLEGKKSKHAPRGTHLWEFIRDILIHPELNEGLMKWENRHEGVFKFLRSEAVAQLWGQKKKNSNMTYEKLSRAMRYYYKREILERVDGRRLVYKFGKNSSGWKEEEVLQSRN
The conditions noted are these: protein: recombinant; tags: N-terminal GST; dsDNA, one strand shown. Summed up:
as §1

Assay [9] addresses CRX (Homo sapiens, UniProt O43186 1-299). The conditions noted are these: protein: recombinant; tags: N-terminal GST; dsDNA, one strand shown. In outline: as §1
The target of assay [10] is ETV1 (Homo sapiens, UniProt P50549 1-477). The conditions noted are these: protein: recombinant; tags: N-terminal GST; dsDNA, one strand shown. In outline:
as §1

Assay [11] addresses T6, ERF (Homo sapiens, UniProt P50548 1-548).
T6 sequence: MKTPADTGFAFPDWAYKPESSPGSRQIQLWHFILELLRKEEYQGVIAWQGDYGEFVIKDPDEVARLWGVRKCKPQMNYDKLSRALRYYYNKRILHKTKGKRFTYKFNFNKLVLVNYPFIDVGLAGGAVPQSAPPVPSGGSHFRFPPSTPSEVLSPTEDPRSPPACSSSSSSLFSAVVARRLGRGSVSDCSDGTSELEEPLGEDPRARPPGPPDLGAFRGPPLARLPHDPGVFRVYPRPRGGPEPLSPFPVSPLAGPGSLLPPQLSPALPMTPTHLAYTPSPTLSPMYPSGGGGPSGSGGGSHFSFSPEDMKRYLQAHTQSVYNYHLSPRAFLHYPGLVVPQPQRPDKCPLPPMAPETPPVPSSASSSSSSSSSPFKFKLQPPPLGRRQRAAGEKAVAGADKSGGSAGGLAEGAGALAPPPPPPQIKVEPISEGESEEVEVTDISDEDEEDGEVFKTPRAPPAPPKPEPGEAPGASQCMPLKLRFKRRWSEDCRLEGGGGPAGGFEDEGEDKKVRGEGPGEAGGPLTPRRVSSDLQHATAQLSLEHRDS
The conditions noted are these: protein: recombinant; tags: N-terminal GST; dsDNA, one strand shown. In outline: as §1

For assay [12], the target named is T7, ETV3L (Homo sapiens, UniProt Q6ZN32 1-361).
T7 sequence: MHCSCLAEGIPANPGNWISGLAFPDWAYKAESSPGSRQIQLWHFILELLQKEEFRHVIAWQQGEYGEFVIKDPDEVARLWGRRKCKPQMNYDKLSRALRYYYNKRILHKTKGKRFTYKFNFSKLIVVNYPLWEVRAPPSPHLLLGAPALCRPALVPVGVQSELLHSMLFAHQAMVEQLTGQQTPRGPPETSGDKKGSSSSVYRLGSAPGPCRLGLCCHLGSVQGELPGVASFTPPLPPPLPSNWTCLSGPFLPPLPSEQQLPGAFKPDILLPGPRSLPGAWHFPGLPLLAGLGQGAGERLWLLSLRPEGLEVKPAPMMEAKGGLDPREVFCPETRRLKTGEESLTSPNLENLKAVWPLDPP
The conditions noted are these: protein: recombinant; tags: N-terminal GST; dsDNA, one strand shown. Summed up:
as §1

Assay [13] deals with T8, ETS2 (Homo sapiens, UniProt P15036 1-469).
T8 sequence: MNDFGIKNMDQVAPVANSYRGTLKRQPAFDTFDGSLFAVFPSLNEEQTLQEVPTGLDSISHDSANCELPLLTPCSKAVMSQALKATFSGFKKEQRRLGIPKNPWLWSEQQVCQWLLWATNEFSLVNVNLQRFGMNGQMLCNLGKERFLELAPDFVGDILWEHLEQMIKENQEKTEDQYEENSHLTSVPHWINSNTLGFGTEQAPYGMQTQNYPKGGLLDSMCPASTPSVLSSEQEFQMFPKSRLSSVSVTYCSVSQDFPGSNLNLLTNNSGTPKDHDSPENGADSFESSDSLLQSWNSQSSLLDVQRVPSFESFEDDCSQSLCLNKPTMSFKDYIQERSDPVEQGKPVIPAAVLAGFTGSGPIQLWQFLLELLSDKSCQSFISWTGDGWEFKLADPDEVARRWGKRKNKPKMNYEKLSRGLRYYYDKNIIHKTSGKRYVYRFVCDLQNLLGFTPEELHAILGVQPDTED
The conditions noted are these: protein: recombinant; tags: N-terminal GST; dsDNA, one strand shown. In outline:
as §1

The target in assay [14] is T9, SPDEF (Homo sapiens, UniProt O95238 1-335).
T9 sequence: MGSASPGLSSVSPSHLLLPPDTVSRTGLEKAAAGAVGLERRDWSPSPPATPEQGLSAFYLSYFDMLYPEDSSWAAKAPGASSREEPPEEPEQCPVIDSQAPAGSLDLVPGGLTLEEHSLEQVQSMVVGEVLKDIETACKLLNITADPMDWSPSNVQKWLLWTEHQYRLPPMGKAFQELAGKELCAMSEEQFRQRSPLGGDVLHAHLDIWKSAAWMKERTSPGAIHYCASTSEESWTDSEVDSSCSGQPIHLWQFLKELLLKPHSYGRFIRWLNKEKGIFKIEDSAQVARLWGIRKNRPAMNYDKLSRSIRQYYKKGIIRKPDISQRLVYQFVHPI
The conditions noted are these: protein: recombinant; tags: N-terminal GST; dsDNA, one strand shown. Summed up: as §1

In assay [15] the target is T10, ETV7 (Homo sapiens, UniProt Q9Y603 1-341).
T10 sequence: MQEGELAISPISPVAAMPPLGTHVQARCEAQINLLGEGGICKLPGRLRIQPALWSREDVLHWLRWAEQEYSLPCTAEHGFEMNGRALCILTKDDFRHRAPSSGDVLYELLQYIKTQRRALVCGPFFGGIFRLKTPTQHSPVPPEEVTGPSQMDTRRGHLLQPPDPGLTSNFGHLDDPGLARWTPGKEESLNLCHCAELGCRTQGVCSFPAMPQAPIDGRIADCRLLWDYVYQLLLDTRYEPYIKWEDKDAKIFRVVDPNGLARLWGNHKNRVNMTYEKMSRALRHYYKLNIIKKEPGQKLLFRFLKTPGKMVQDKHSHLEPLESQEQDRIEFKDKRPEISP
The conditions noted are these: protein: recombinant; tags: N-terminal GST; dsDNA, one strand shown. Summed up:
as §1

The target of assay [16] is T11, ELF5 (Homo sapiens, UniProt Q9UKW6-2 1-255).
T11 sequence: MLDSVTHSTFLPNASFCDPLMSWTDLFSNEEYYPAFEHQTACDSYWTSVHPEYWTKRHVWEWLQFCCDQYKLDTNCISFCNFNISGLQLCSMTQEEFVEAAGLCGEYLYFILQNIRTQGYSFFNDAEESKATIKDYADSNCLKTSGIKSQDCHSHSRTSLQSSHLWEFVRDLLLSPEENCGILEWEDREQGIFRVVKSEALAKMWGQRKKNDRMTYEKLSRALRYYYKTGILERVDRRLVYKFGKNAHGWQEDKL
The conditions noted are these: protein: recombinant; tags: N-terminal GST; dsDNA, one strand shown. Summed up: as §1

Assay [17] addresses T12, ETV3 (Homo sapiens, UniProt P41162-2 1-143).
T12 sequence: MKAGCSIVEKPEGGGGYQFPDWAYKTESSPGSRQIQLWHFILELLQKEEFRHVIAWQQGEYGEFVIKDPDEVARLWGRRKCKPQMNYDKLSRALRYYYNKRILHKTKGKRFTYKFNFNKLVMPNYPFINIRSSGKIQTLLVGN
The conditions noted are these: protein: recombinant; tags: N-terminal GST; dsDNA, one strand shown. Summed up:
as §1

The target in assay [18] is ETV6 (Homo sapiens, UniProt P41212 1-452). The conditions noted are these: protein: recombinant; tags: N-terminal GST; dsDNA, one strand shown. Summed up: as §1
Chain of ETV6 (P41212 whole entry): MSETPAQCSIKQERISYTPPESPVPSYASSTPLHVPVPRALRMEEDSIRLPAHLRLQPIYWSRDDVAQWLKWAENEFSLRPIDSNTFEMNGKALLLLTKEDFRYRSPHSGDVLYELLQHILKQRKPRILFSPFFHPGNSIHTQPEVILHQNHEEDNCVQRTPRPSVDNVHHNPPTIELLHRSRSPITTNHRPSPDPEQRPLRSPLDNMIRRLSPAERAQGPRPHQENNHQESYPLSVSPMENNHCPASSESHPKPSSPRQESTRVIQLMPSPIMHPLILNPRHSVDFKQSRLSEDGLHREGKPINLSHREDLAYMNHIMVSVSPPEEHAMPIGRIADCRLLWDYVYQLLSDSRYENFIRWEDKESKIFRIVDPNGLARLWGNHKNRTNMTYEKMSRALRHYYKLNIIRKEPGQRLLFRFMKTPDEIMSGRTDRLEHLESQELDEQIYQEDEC

Chain of CRX (O43186 whole entry): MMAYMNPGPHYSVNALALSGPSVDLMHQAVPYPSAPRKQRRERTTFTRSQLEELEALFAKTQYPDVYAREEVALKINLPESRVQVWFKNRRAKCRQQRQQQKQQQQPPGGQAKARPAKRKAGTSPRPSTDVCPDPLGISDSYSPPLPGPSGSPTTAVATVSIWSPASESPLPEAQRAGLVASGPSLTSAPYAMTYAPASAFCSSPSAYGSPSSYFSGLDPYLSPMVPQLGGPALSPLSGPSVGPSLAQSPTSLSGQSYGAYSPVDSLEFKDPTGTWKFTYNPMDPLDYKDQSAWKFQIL
Chain of ELF4 (Q99607 whole entry): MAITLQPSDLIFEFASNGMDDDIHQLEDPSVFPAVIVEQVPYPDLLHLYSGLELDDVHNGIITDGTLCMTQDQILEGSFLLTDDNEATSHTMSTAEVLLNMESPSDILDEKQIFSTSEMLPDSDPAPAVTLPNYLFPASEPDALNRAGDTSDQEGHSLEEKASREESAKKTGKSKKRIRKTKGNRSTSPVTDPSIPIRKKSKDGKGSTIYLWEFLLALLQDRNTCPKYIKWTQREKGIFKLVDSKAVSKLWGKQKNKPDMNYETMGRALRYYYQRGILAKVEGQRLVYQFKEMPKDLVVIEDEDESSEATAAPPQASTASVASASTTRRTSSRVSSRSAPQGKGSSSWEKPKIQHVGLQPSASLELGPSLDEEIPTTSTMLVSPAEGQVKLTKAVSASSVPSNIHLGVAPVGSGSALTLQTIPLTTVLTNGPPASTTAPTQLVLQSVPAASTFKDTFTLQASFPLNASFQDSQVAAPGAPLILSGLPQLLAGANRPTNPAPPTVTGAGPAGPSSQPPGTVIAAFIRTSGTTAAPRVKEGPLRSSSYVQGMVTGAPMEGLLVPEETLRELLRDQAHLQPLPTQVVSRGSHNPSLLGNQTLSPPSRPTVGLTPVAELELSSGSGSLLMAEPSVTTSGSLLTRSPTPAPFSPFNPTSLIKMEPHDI
Chain of ETV1 (P50549 whole entry): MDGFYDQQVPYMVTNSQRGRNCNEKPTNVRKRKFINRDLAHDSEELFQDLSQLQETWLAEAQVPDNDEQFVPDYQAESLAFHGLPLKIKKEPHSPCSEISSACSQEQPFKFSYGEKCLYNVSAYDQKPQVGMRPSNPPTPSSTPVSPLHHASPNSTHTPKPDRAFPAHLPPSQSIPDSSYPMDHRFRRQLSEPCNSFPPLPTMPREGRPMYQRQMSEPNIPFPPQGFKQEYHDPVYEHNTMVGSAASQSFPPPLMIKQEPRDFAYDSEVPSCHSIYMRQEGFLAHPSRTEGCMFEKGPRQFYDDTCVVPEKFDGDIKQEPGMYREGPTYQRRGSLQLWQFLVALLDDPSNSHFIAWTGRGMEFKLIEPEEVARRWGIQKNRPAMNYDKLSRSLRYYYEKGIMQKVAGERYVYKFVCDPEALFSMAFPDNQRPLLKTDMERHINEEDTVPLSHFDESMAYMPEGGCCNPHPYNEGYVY

Regarding ATGGTT, the binding signal in assay [1] is 1.34 fold enrichment (6-mer frequency, TF over GST control); in [2], 1.31 fold enrichment (6-mer frequency, TF over GST control); in [3], 1.25 fold enrichment (6-mer frequency, TF over GST control); in assay [4], 1.33 fold enrichment (6-mer frequency, TF over GST control); in assay [5] it was 1.32 fold enrichment (6-mer frequency, TF over GST control); in [6], 1.42 fold enrichment (6-mer frequency, TF over GST control). For the same sequence, the binding signal in assay [7] is 1.24 fold enrichment (6-mer frequency, TF over GST control); in assay [8], 1.38 fold enrichment (6-mer frequency, TF over GST control); in assay [9], 1.17 fold enrichment (6-mer frequency, TF over GST control); in assay [10] it was 1.42 fold enrichment (6-mer frequency, TF over GST control); in assay [11], 1.27 fold enrichment (6-mer frequency, TF over GST control); in assay [12] it was 1.36 fold enrichment (6-mer frequency, TF over GST control). Further, the binding signal in assay [13] was 1.36 fold enrichment (6-mer frequency, TF over GST control); in assay [14], 1.18 fold enrichment (6-mer frequency, TF over GST control); in [15], 1.27 fold enrichment (6-mer frequency, TF over GST control); in assay [16], 1.27 fold enrichment (6-mer frequency, TF over GST control); in assay [17], 1.34 fold enrichment (6-mer frequency, TF over GST control); in assay [18], 1.3 fold enrichment (6-mer frequency, TF over GST control).
